Inconclusive results are not listed. Active and inactive are the calls of the source. The call rests on the fitted dose curve; in most records, active means well fitted inhibition curve with a large enough effect; inconclusive means small, poorly fitted or top-dose-only effect; inactive means flat fitted curve, though single readings scatter.
tested on: ATS95; experiment: qHTS profiling for inhibitors of Plasmodium falciparum proliferation (AID 504749);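 further: 0% = DMSO vehicle and full inhibition = artemisinin control; nearly all actives have a fitted effect of over 60% in size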; conditions: P. falciparum in erythrocytes, SYBR Green DNA, 72 h; series mostly up to 28.7 µM; activity, negative = inhibition: at the top concentration
In short: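 P. falciparum-infected erythrocytes (0.3% parasitemia, 2.5% hematocrit) incubated with compound 72 h at 37 C, 5% CO2. Parasite DNA detected by SYBR Green after lysis, overnight at room temperature; normalised to 0.29 uM artemisinin and DMSO.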

| SMILES | activity, negative = inhibition |
| --- | --- |
| CC(C)C[C@@H](N)C(=O)O | 11.2% (inactive) |
| COc1ccc(O)cc1 | -2.41% (inactive) |
| COc1ccccc1OC(=O)Oc1ccccc1OC | -1.86% (inactive) |
| CCCNC(C)(C)COC(=O)c1ccccc1 | -2.72% (inactive) |
| Cc1cccc(C)c1NC(=O)CC12CCCN1CCC2 | -5.69% (inactive) |
| C[C@@H]1O[C@@H](OC[C@H]2O[C@@H](Oc3c(-c4ccc(O)c(O)c4)oc4cc(O)cc(O)c4c3=O)[C@H](O)[C@@H](O)[C@@H]2O)[C@H](O)[C@H](O)[C@H]1O | 2.51% (inactive) |
| COC(=O)c1cccnc1 | 0.704% (inactive) |
| CC(C(=O)O)c1ccc2c(c1)Cc1cccnc1O2 (stereo unspecified) | -1.08% (inactive) |
| CCS(=O)(=O)CCn1c([N+](=O)[O-])cnc1C | 1.61% [at 12.8 µM] (inactive) |
| CCOc1ccc(C(=O)OCCN(CC)CC)cc1 | 6.66% (inactive) |
| CC(C)c1cc2c(cc1S(=O)(=O)O)[C@@]1(C)CCC[C@@](C)(C(=O)O)[C@@H]1CC2 | -6.88% (inactive) |
| CCN(CC)CC1CCCCN1CC(=O)N1c2ccccc2C(=O)Nc2cccnc21 (stereo unspecified) | 2.13% (inactive) |
| Cc1cc(=O)[nH]c(=S)[nH]1 | 0.182% (inactive) |
| CCOc1cc(NC(C)=O)ccc1C(=O)OC | 2.86% (inactive) |
| CCCCCCCCCCCCCCCCN | -2.82% (inactive) |
| NNC(=O)CP(=O)(c1ccccc1)c1ccccc1 | -1.99% (inactive) |
| CCCCCC(N)=O | 1.31% (inactive) |
| O[C@@H]1CO[C@H]2[C@@H]1OC[C@@H]2O | 9.64% (inactive) |

| SMILES | activity, negative = inhibition |
| --- | --- |
| CCCCCCCCCCCCCCCCCCO | 3.82% (inactive) |
| NNc1nnc(NN)c2ccccc12 | -4.83% (inactive) |
| CN/C(=C\[N+](=O)[O-])NCCSCc1csc(CN(C)C)n1 | 4.66% [at 12.8 µM] (inactive) |
| CC(=O)OCC(COC(C)=O)OC(C)=O | 9.75% (inactive) |
| O=C(O)c1ccccc1C(=O)Nc1ccc(S(=O)(=O)Nc2nccs2)cc1 | 5.04% (inactive) |
| O=C(NCN1CCOCC1)c1cnccn1 | -2.32% (inactive) |
| COc1ccc(C(=O)N2CCN(CC(=O)N3CCOCC3)CC2)cc1 | -1.16% (inactive) |
| COC(=O)c1ccc(O)cc1 | 8.8% (inactive) |
| O=c1[nH]c(=O)c2ccccc2o1 | 1.42% (inactive) |
| NC(=O)CC[C@@H](N)C(=O)O | 7.57% (inactive) |
| O=C(O)Cc1cn(-c2ccccc2)nc1-c1ccc(Cl)cc1 | 3.04% (inactive) |
| Cc1c(Cn2ccnc2)c2ccccc2n1CCC(=O)O | -3.77% (inactive) |
| O=c1[nH]cnc2nc[nH]c12 | -2.9% (inactive) |
| CCN(CC)S(=O)(=O)c1ccc(C(=O)O)cc1 | 1.15% (inactive) |
| N[C@@H](Cc1ccc(O)cc1)C(=O)O | 4.59% (inactive) |
| NS(=O)(=O)c1ccc(NC(=O)CCC(=O)O)cc1 | -4.55% (inactive) |
| CNCc1ccccc1 | 3.94% (inactive) |
| O=C(OOC(=O)c1ccccc1)c1ccccc1 | -0.835% (inactive) |
